Measured values published in PubChem BioAssay AID449729 (Southern Research Specialized Biocontainment Screening …, 2010).

target: Large T antigen (Simian virus 40) (UniProt P03070); assay: large T antigen ATP hydrolysis inhibition – biochemical, ADP-Hunter, purified TAg, synthesized compounds, set 2 (AID 449729); conditions: purified TAg ATPase, ADP-Hunter fluorescence; series mostly up to 100 µM; inhibition: at the top concentration
Sequence (P03070 whole entry, looked up): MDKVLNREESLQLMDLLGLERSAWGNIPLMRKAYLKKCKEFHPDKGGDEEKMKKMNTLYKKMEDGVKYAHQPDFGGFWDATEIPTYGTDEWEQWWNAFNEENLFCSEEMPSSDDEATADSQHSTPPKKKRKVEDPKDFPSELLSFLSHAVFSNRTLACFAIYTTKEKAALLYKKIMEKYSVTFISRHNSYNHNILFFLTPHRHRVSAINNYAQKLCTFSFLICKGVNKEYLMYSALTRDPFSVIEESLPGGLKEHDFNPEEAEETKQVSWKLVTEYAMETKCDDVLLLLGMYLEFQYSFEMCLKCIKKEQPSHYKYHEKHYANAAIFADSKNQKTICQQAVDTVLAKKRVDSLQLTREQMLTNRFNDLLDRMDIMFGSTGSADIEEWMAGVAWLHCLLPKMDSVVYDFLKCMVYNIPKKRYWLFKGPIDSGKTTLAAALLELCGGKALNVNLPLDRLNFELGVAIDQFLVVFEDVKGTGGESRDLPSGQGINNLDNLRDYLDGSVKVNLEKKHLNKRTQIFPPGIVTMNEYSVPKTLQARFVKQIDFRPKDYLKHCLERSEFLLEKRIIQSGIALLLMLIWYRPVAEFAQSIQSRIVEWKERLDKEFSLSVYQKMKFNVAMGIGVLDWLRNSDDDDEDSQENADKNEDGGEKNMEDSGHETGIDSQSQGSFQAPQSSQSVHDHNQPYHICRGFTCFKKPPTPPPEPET

inhibition, inactive:
Oc1ccc(C2(c3ccc(O)cc3)CC2)cc1 107%, C=C(c1ccc(Cl)cc1)c1ccc(Cl)cc1 -4.26%, C=C(c1cccc(OC)c1)c1cccc(OC)c1 -17.5%, C=C(c1ccc(Br)cc1)c1ccc(Br)cc1 -0.08%, CC(C)(c1ccc(O)cc1)c1cccc(O)c1 6.54%, C=C(c1ccc(F)cc1)c1ccc(F)cc1 -8.98%, COc1cccc(C(C)(O)c2cccc(OC)c2)c1 -2.76%, C=C(c1ccccc1Cl)c1ccccc1Cl 5.38%
